The results in this text go back to the supplement of paper PMC7858590.

SMILES strings stand for the structures. Several values for one entry are separate records, joined by “and”; a condition that tells them apart may be missing. Identical values can stand only once.

The first assay has as its system human monocyte-derived macrophages (polarized). The experiment in a line: cell shape (eccentricity) Z-score vs DMSO control; higher = more elongated, M2-like morphology. Conditions: 5 µM; 24 h; macrophage state: M1-polarized (IFNg + TNFa), cytokines present during treatment. The protocol: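 Primary-screen hits were rescreened on polarized hMDMs with the differentiating cytokines (IL-4 + IL-13 or IFNg + TNFa) kept in the medium during treatment with compound at 5 uM for 24 h. The eccentricity Z-score vs DMSO wells is averaged over experiments.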
Turning to `CCN(CC)CCOc1ccc2c(c1)C(=O)c1cc(OCCN(CC)CC)ccc1-2`, the “cell shape (Z-score)” value was -4.84.

With `COCc1c(C(C)C)nc(C(C)C)c(/C=C/[C@@H](O)C[C@@H](O)CC(=O)O)c1-c1ccc(F)cc1`, the “cell shape (Z-score)” value was 9.45.

With `CC1(C)C(=O)C=CC2(C)C1C=CC1(C)C2CCC2(C)C(c3ccoc3)OC(=O)C3OC312` (stereo unspecified), the “cell shape (Z-score)” value was -1.04.

In the case of `Cc1ccc(S(=O)(=O)OCC(=O)Nc2ccc(C(=O)O)c(O)c2)cc1`, the “cell shape (Z-score)” value was -2.63.

For `CN(C)CCC=C1c2ccccc2COc2ccccc21`, the “cell shape (Z-score)” value was -7.17.

For the compound `Cc1c(C(N)=O)cc([N+](=O)[O-])cc1[N+](=O)[O-]`, the “cell shape (Z-score)” value was found to be 3.38.

As to `C=CC(=O)N1CCC[C@@H](n2nc(-c3ccc(Oc4ccccc4)cc3)c3c(N)ncnc32)C1`, the “cell shape (Z-score)” value stood at 6.69.

`C(=N\NC1=NCCN1)/c1c2ccccc2c(/C=N/NC2=NCCN2)c2ccccc12`: the “cell shape (Z-score)” value stood at 33.2.

`C[C@H](CO)N1C[C@H](C)[C@H](CN(C)C(=O)Nc2cc(F)ccc2F)Oc2cc(C#CC3CCCC3)ccc2S1(=O)=O`: the “cell shape (Z-score)” value is -2.86.

Take `C=CCn1c(=O)c2cnc(Nc3ccc(N4CCN(C)CC4)cc3)nc2n1-c1cccc(C(C)(C)O)n1`: the “cell shape (Z-score)” value worked out at 5.45.

`CC1C(=O)C(=O)[C@@H]2O[C@@H]2C1=O` (stereo partly specified): the “cell shape (Z-score)” value was -0.0615.

Take `O=c1cc(-c2ccccc2F)[nH]c2cc3c(cc12)OCO3`: the “cell shape (Z-score)” value amounted to 0.5.

Regarding `Cc1cc(O)cc(=O)o1`, the “cell shape (Z-score)” value turned out to be 7.71.

On to `[O-][NH2+]c1ccc(O)c2ncccc12`, for which the “cell shape (Z-score)” value was -6.06.

Consider `COc1cccc2c1C(=O)c1c(O)c3c(c(O)c1C2=O)C[C@@](O)(C(C)=O)C[C@@H]3O[C@H]1C[C@H](N)[C@H](O)[C@H](C)O1`, for which the “cell shape (Z-score)” value stood at 8.83.

As to `C=C1C(=O)O[C@H]2C3=C(C)C[C@H](OC(C)=O)C[C@]3(C)CC[C@@H]12`, the “cell shape (Z-score)” value was -1.91.

For `COc1cc2ncn(-c3cc(OCc4ccccc4C(F)(F)F)c(C(N)=O)s3)c2cc1OC`, the “cell shape (Z-score)” value came out at 13.5.

For `CNC(=O)c1cc(Oc2ccc(NC(=O)Nc3ccc(Cl)c(C(F)(F)F)c3)c(F)c2)ccn1`, the “cell shape (Z-score)” value amounted to 12.1.

For `Cc1c(NC(=O)c2cccnc2)c(=O)n(-c2ccccc2)n1C`, the “cell shape (Z-score)” value was determined as 1.43.

For `NC(N)=NCCNS(=O)(=O)c1cccc2cnccc12`, the “cell shape (Z-score)” value was -4.47.

`c1ccc(-c2nnc(N3CCOCC3)nc2-c2ccccc2)cc1`: the “cell shape (Z-score)” value is -1.34.

As for `CC1(C)CCC(CN2CCN(c3ccc(C(=O)NS(=O)(=O)c4ccc(NCC5CCOCC5)c([N+](=O)[O-])c4)c(Oc4cnc5[nH]ccc5c4)c3)CC2)=C(c2ccc(Cl)cc2)C1`, the “cell shape (Z-score)” value amounted to 4.11.

For the compound `O=c1cc(-c2ccc(O)cc2)oc2cc(O)cc(O)c12`, the “cell shape (Z-score)” value was 0.0357.

Still in this assay, the particulars now being: 5 µM; 24 h; macrophage state: M2-polarized (IL-4 + IL-13), cytokines present during treatment.
For `O=C1c2ccccc2-c2nc3nonc3nc21`, the “cell shape (Z-score)” value is -2.4.

`CCCC[C@@H](O)c1cc(OC)cc(=O)o1`: the “cell shape (Z-score)” value was -3.33.

On to `Oc1ccc(-c2nc(-c3ccc(F)cc3)c(-c3ccncc3)[nH]2)cc1`, for which the “cell shape (Z-score)” value was -2.38.

With `C=C(NC(=O)C(=C)NC(=O)c1csc(C2=N[C@@H]3c4csc(n4)[C@H]4NC(=O)c5csc(n5)[C@H]([C@](C)(O)[C@@H](C)O)NC(=O)[C@H]5CSC(=N5)/C(=C/C)NC(=O)[C@H]([C@@H](C)O)NC(=O)c5csc(n5)[C@]3(CC2)NC(=O)[C@H](C)NC(=O)C(=C)NC(=O)[C@H](C)NC(=O)[C@H]([C@@H](C)CC)N[C@@H]2C=Cc3c([C@H](C)O)cc(nc3[C@H]2O)C(=O)O[C@@H]4C)n1)C(N)=O`, the “cell shape (Z-score)” value is -11.

Consider `CN[C@H]1CC[C@@H](c2ccc(Cl)c(Cl)c2)c2ccccc21`, for which the “cell shape (Z-score)” value was -4.29.

On to `CN(C)CCC=C1c2ccccc2COc2ccccc21`, for which the “cell shape (Z-score)” value is -5.83.

`N=C(NCCCCCCNC(=N)NC(=N)Nc1ccc(Cl)cc1)NC(=N)Nc1ccc(Cl)cc1`: the “cell shape (Z-score)” value was -10.6 and -7.15.

As to `O=C(Nc1ccc([N+](=O)[O-])cc1O)Nc1ccccc1Br`, the “cell shape (Z-score)” value was -12.2.

Regarding `O=C(Nc1ccc([N+](=O)[O-])cc1Cl)c1cc(Cl)ccc1O` [Niclosamide.2mM], the “cell shape (Z-score)” value is -6.52.

Turning to `CC(=O)N[C@@H](C(=O)O[C@H]1CCC(C)(C)[C@@H]2CCC3=C(COC3=O)[C@@]12C)C(C)C`, the “cell shape (Z-score)” value is -0.761.

In the case of `C=C(C(=O)O)[C@@H]1CC[C@@]2(C)CC[C@H](O)[C@@]2(C(C)=O)C1`, the “cell shape (Z-score)” value was -6.45.

`CC(C)CC1NC(=O)C(C)NC1=O` (stereo unspecified): the “cell shape (Z-score)” value is -2.08.

In the case of `C[C@@H]1O[C@@H](O[C@@H]2[C@@H](O)[C@H](OC(=O)[C@]34CCC(C)(C)CC3C3=CCC5[C@@]6(C)CC[C@H](OC7OC(CO)C(OC8OCC(O)C(O)C8O)C(O)C7O)C(C)(C)C6CC[C@@]5(C)[C@]3(C)CC4O)O[C@H]2CO)[C@H](O)[C@H](O)[C@H]1O[C@H]1OC[C@](O)(CO)[C@H]1O` (stereo partly specified), the “cell shape (Z-score)” value is -4.86.
